Test [1] has as its target Lysosomal acid glucosylceramidase (Homo sapiens) (UniProt P04062). The experiment in a line: Glucocerebrosidase-p2 (AID 348; in the data active = potency below about 10 µM; note: potency is the fitted concentration of half-maximal effect). The following applies: purified GBA, blue fluorogenic substrate, 40 min. Summed up:
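Normal human glucocerebrosidase (0.2 nM) with blue fluorogenic substrate (80 uM final) in citrate/phosphate pH 5.9 with 10mM sodium taurocholate, 0.01% tween-20; 40 min RT, NaOH/glycine stop; fluorescence Ex 365/Em 440; AC50 from a titration from 0.6 nM upwards.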

Test [2] can be described thus: AP1 Signaling Pathway (AID 357; active = well fitted curve in either direction with a large enough effect, not every such curve was filed as active;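 note: ME-180 reporter cells stimulated with EGF at its EC50 level; % is set by controls: 0 for no effect and ±100 for the full control effect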). Conditions: ME-180 AP-1-bla reporter, EGF-induced, beta-lactamase ratio, 5 h; at 7.69 µM (top of the series) unless noted. Summed up: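 Titration-series screen for positive or negative modulators of EC50 EGF-induced signaling in ME-180 cells carrying an AP-1-driven beta-lactamase reporter. After 5 hours at 37 degrees Celsius, CCF4 460nm/530nm emission ratio gave %Activity; AC50 values derived.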

Test [3] addresses Cytochrome P450 1A2 (Homo sapiens) (UniProt P05177). In words: p450-cyp1a2 (AID 410; calls by dose curve; note: potency is the fitted concentration of half-maximal effect;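 for activity change, negative = inhibition: -100% = full effect of reference inhibitor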). Conditions: recombinant CYP1A2, luciferin-ME demethylation, luminescence; series mostly up to 57 µM. Summed up:
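O-Demethylation of luciferin 6' methyl ether by human CYP1A2 is monitored as luciferase luminescence. Substrate sits at Km (100uM); enzyme is 20nM. Values are scaled to 57 uM furafylline as maximal inhibition.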

The nature of test [4]: NFAT Signaling Pathway (AID 444; active = well fitted curve in either direction with a large enough effect, not every such curve was filed as active;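 note: carbachol stimulus at about its EC50 of 1 µM final; % is set by controls: 0 for no effect and ±100 for the full control effect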). Conditions: Jurkat NFAT-bla M1, carbachol, beta-lactamase ratio, 5 h; at 7.69 µM (top of the series) unless noted. Summed up: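 Jurkat cells with NFAT-driven β-lactamase reporter and co-expressed M1 receptor, stimulated with carbachol (final 1 uM, ~EC50), compound titration, 5 h at 37 °C. CCF4 loaded 1 h at RT; 460/530 nm ratio gave %activity and AC50.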

Test [5] can be described thus: Stat Signaling Pathway (AID 446; active = well fitted curve in either direction with a large enough effect, not every such curve was filed as active;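 note: ME-180 cervical cancer cells given 40 pM IL-6 alongside compound; SIE-controlled beta-lactamase reporter measured as 460/530 nm FRET emission ratio; % is set by controls: 0 for no effect and ±100 for the full control effect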). The following applies: ME-180 SIE beta-lactamase reporter, IL-6 stimulated, 5 h; at 7.69 µM (top of the series) unless noted. Summed up:
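Compound effects on IL-6-induced STAT reporter activity were measured in ME-180 cells. After overnight culture, cells were co-treated with 40 pM IL-6 for 5 hrs before beta-lactamase substrate loading at room temperature.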

The target in test [6] is Glucocorticoid receptor (Homo sapiens) (UniProt P04150). The experiment in a line: GR-GFP Redistribution (AID 450;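 active = compounds whose dose series gives a full or clear partial fitted curve of increased nuclear translocation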; note: potency is the fitted concentration of half-maximal effect). The following applies: U2OS GR-GFP nuclear translocation, laser cytometry, 2 h.
Test [7] has the same target. In words: GR-EFC Redistribution (AID 451; calls by dose curve; note: potency is the fitted concentration of half-maximal effect). Conditions: CHO-K1 GR-EFC translocation, beta-gal luminescence, 2 h. Summed up: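 CHO-K1 cells expressing nuclear EA and GR-ED fragments of b-gal; compounds titrated up to 46 uM final, 2 h at 37 C. GR nuclear translocation read as complemented b-gal luminescence after 1 h RT detection.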
Test [8] has as its target Mitogen-activated protein kinase 10 (Mus musculus) (UniProt Q61831). The experiment in a line: JNK3 AlphaScreen Assay (AID 530; active = well fitted curve in either direction with a large enough effect, not every such curve was filed as active;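 note: kinase came from lysate of stimulated human HepG2 cells; signal reports phosphorylation of biotinylated GST-cJun 1-79 at Ser73 with 10 µM ATP; % is set by controls: 0 for no effect and ±100 for the full control effect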). Conditions: JNK3 lysate, c-Jun phosphorylation; series mostly up to 57.1 µM. Summed up: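 Activity was read by AlphaScreen after JNK3-containing HepG2 lysate (cytokine pre-activated) phosphorylated biotinylated GST-cJun with 10 uM ATP at room temperature. Phospho-Ser73 cJun antibody with Protein-A acceptor beads provided detection.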

The target in test [9] is Cytochrome P450 3A4 (Homo sapiens) (UniProt P08684). In words: qHTS Assay for Activators of Cytochrome P450 3A4 (AID 885). Note: nearly all actives have a fitted effect of over 65% in size. The following applies: recombinant CYP3A4, Luciferin-PPXE luminescence, 60 min; series mostly up to 57.1 µM. Summed up:
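CYP3A4 activity: Luciferin-PPXE O-dealkylation, 25uM substrate, 200mM KPO4, RT throughout. Read-out is luciferase luminescence; higher values reflect activation.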

Test [10] concerns the target Cytochrome P450 2C19 (Homo sapiens) (UniProt P33261). In words: qHTS Assay for Inhibitors and Substrates of Cytochrome P450 2C19 (AID 899). Note: potency is the fitted concentration of half-maximal effect; nearly all actives have a fitted effect of over 60% in size. The following applies: recombinant CYP2C19, luciferin-H EGE luminescence; series mostly up to 57.1 µM. Summed up: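 5 nM human CYP2C19 with 10uM Luciferin-H EGE (at KM) in 50mM KPO4, compound preincubated 10 min at 37C, then NADPH regeneration for 60 min at 37C. Luciferin read by luminescence after detection reagent; normalized to 57uM ketoconazole as full inhibition.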

Test [11] can be described thus: Counterscreen qHTS for small molecule stabilizers of the endoplasmic reticulum resident proteome: GLuc-NoTag assay (AID 1508627).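 Note: SH-SY5Y cells given compound then 100 nM thapsigargin to empty ER calcium; 0% = thapsigargin alone and -100% = DMSO vehicle control.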 The following applies: Gaussia luciferase NoTag secretion counterscreen, luminescence, thapsigargin 100 nM for final 4 h; series mostly up to 76.4 µM. The essentials: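 Counterscreen line: SH-SY5Y-GLuc-NoTag. Seed, 5 h; compound, 19 h; thapsigargin 100 nM, 4 h; 37C/5% CO2. Readout: secreted GLuc luminescence, coelenterazine 0.07x final, no lysis.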

Test [12] deals with 3',5'-cyclic-AMP phosphodiesterase 4B (Homo sapiens) (UniProt Q07343). The experiment in a line: qHTS Assay for Inhibitors of PDE-IV (AID 607; active = well fitted activation curve with a large enough effect in the main read-out, with a control signal flat, not every such curve was filed as active; note: % of control where 0% means no effect). Conditions: HEK293 ACTOne CNG channel cells, membrane potential fluorescence; series mostly up to 22.9 µM. The essentials:
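ACTOne HEK293 cells carry a modified cAMP-gated CNG channel and express endogenous PDE4; plated 1000 cells/well, compounds up to 22.9 uM final. Membrane-potential dye fluorescence (ex 535/em 590) was read; parental cells received 10 uM forskolin + 100 uM RO 20-1724.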

A short description of test [13]: qHTS Assay for Identification of Small Molecule Agonists for Hypoxia Response Element Signaling Pathway (AID 914; active = well fitted activation curve with a large enough effect in the signal ratio, with a control signal flat, not every such curve was filed as active; the % refers to the signal ratio; note: potency is the fitted concentration of half-maximal effect). Conditions: ME-180 (cervical carcinoma) HRE-bla reporter, beta-lactamase ratio, CoCl2, 17 h; activation: stronger effect = higher value. The essentials: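 Read-out: CCF4 FRET ratio of 460nm to 530nm emission (excitation 405nm) after 2.5 hours at room temperature, taken from HRE-bla ME-180 cells that had been exposed to compound and EC50 CoCl2 for 17 hours.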

Test [14] in a line: qHTS Assay for Lipid Storage Modulators (AID 1519; calls by dose curve). Conditions: Drosophila S3 cells, BODIPY lipid droplet/cell ratio, laser cytometry, cells loaded with oleic acid. Summed up: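 Cells seeded at 5,000 per well were treated with compounds over a concentration series and loaded with oleic acid (400 uM, as added). Lipid droplet fluorescence (488 nm excitation, 500-530 nm channel) was read by laser-scanning cytometry and normalized to 20 uM Triacsin C.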

For test [15], the target named is Dual specificity protein kinase CLK4 (Homo sapiens) (UniProt Q9HAZ1). In words: qHTS Assay for Inhibitors of CDC-like Kinase 4 (ADP-Glo Assay) (AID 1771). Note: % is set by controls: 0 for no effect and ±100 for the full control effect; nearly all actives have a fitted effect of over 70% in size. Conditions: recombinant CLK4, ADP-Glo luminescence; series mostly up to 80 µM. The essentials:
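Compounds are pin-transferred onto substrate mix (100 uM RS peptide, 1 uM ATP), then 25 nM Clk4 is added. After 1 hr at room temperature, ADP-Glo reagent runs 45 min, detection reagent 30 min, then luminescence is read.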

For test [16] the target is unchanged. The experiment in a line: qHTS Assay for Inhibitors of CDC-like Kinase 4 (ADP-FP Assay) (AID 1795).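 Note: recombinant human CLK4 phosphorylating RS repeat peptide at 1 µM ATP; % is set by controls: 0 for no effect and ±100 for the full control effect; nearly all actives have a fitted effect of over 60% in size.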 The following applies: Transcreener ADP fluorescence polarization; series mostly up to 50 µM. Summed up: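 Kinase activity was measured as ADP production using Transcreener orange tracer (4 nM) and ADP antibody (1 ug/mL) fluorescence polarization, with ADP calculated from a calibration curve. The 1 h reaction contained 6.25 nM Clk4, 1 uM ATP and 100 uM RS peptide at pH 7.5 with Mg2+.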

The target of test [17] is Ubiquitin carboxyl-terminal hydrolase 1 (Homo sapiens) (UniProt O94782). In words: Inhibitors of USP1/UAF1: Pilot qHTS (AID 504865).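 Note: rhodamine fluorescence freed from ubiquitin-rhodamine substrate followed over time; top concentration of the series differs between compounds; % is set by controls: 0 for no effect and ±100 for the full control effect; nearly all actives have a fitted effect of over 35% in size.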 The following applies: purified USP1/UAF1, Ub-rhodamine cleavage fluorescence; series mostly up to 54.9 µM. The essentials:
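Deubiquitinase activity followed as kinetic rhodamine fluorescence release from 150 nM Ub-Rho. 1 nM USP1/UAF1 with compound, after 15 min room-temperature preincubation, in HEPES pH 7.8 buffer containing TCEP, EDTA, BSA and Tween-20.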

A short description of test [18]: Cell Viability qHTS for small molecule stabilizers of the endoplasmic reticulum resident proteome (AID 1508629). Conditions: cell viability counter-screen, 100 nM thapsigargin for final 4 h.

Results filed as inconclusive are left out. The source made the active and inactive calls. Unless noted, calls come from the whole dose curve; as a rule, active = well fitted curve in the direction sought with a large enough effect; inconclusive = small, poorly fitted or top-dose-only effect, or another doubt; inactive = no such curve, though single readings can be large; an effect the other way counts as inactive or inconclusive.

Glucocorticoid receptor (Homo sapiens), sequence (P04150 whole entry, looked up, the tested form may be a part): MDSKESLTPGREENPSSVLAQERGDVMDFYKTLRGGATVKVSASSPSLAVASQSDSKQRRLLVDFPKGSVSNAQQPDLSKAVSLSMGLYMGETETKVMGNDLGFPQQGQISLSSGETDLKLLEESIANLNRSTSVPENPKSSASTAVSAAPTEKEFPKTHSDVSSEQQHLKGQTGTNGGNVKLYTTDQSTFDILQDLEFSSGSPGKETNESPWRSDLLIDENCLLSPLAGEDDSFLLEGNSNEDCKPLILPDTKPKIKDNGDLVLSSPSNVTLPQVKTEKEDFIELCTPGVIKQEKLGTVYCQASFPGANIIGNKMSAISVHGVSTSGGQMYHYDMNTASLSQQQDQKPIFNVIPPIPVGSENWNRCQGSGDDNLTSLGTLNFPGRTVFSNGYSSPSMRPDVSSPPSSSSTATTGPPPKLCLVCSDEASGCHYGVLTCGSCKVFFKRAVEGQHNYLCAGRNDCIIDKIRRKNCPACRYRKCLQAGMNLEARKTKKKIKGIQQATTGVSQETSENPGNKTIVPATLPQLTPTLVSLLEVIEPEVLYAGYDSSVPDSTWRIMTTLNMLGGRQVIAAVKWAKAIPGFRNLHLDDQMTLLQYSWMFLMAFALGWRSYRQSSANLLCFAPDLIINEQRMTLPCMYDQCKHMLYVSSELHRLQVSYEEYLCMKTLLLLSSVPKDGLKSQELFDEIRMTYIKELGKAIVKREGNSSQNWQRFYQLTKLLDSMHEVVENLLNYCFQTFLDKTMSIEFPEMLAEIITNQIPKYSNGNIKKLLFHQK
Cytochrome P450 3A4 (Homo sapiens), sequence (P08684 whole entry, looked up): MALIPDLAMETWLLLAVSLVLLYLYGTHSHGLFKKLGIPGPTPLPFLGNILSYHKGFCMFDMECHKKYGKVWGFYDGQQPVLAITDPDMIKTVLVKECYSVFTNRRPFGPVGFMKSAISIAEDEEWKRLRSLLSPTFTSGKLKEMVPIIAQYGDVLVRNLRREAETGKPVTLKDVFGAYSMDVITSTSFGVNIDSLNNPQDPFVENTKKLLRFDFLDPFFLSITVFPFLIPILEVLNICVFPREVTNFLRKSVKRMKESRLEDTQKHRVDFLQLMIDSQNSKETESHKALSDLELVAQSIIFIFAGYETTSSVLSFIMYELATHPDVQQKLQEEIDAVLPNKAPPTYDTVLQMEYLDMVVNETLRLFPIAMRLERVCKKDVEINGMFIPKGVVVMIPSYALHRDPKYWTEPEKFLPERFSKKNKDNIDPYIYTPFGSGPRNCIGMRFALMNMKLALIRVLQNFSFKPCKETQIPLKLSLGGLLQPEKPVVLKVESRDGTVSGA
Cytochrome P450 1A2 (Homo sapiens), sequence (P05177 whole entry, looked up): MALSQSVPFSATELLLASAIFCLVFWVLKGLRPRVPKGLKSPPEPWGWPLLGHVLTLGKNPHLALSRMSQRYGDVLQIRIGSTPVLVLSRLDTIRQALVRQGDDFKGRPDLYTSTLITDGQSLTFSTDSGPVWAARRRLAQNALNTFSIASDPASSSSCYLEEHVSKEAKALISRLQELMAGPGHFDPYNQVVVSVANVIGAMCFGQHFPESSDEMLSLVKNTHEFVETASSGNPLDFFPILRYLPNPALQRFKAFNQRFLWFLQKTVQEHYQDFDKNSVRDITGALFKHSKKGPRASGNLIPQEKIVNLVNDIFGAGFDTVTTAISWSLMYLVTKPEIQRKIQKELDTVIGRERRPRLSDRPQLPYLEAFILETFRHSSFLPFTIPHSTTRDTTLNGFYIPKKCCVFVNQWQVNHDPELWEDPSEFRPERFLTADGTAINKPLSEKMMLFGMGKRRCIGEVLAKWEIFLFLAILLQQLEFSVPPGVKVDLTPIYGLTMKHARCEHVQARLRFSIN
Lysosomal acid glucosylceramidase (Homo sapiens), sequence (P04062 whole entry, looked up): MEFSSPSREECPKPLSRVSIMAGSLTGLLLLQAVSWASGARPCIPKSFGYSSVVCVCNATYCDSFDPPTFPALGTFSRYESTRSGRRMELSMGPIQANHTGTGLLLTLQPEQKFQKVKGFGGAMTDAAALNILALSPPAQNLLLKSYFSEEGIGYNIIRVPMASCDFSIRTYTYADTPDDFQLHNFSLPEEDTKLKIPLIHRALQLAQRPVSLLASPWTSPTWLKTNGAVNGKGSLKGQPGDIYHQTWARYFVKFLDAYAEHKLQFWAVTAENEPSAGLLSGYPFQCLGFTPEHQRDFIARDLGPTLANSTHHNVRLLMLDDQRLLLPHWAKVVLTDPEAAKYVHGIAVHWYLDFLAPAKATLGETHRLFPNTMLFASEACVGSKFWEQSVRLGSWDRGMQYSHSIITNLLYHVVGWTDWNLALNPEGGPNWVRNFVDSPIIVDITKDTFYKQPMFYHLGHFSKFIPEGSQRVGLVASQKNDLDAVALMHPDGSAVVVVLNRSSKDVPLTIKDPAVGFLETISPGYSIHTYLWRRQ
3',5'-cyclic-AMP phosphodiesterase 4B (Homo sapiens), sequence (Q07343 whole entry, looked up): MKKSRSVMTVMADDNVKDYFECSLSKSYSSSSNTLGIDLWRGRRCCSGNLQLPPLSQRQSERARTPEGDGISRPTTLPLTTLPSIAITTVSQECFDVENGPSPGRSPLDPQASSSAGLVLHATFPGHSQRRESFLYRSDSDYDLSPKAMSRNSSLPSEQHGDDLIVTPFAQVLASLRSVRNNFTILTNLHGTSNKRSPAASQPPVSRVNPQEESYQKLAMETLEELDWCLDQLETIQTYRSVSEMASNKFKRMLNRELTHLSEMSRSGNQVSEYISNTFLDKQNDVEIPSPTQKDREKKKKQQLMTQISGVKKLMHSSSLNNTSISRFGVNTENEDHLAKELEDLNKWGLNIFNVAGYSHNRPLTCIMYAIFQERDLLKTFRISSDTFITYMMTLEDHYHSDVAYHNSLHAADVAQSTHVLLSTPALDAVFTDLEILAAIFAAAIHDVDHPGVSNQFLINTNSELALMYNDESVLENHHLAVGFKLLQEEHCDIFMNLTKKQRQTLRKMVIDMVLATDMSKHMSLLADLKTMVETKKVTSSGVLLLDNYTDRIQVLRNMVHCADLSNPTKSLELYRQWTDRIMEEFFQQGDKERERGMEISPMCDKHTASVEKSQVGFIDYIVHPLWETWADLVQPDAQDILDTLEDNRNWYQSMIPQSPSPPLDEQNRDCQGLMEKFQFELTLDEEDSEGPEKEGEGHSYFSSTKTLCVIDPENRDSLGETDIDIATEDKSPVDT
Dual specificity protein kinase CLK4 (Homo sapiens), sequence (Q9HAZ1 whole entry, looked up): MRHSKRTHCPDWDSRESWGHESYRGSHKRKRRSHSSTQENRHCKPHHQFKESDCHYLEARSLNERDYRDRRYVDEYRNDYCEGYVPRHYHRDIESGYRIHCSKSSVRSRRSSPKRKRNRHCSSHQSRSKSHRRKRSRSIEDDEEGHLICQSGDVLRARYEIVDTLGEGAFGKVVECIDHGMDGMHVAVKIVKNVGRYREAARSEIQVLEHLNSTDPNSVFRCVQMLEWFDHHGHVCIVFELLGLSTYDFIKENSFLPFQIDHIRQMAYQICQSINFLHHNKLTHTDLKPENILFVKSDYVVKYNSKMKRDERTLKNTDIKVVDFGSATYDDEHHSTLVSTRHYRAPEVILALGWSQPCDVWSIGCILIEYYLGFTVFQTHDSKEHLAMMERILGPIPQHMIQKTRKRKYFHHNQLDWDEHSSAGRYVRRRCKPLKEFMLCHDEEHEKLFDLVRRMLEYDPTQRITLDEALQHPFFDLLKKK
Cytochrome P450 2C19 (Homo sapiens), sequence (P33261 whole entry, looked up): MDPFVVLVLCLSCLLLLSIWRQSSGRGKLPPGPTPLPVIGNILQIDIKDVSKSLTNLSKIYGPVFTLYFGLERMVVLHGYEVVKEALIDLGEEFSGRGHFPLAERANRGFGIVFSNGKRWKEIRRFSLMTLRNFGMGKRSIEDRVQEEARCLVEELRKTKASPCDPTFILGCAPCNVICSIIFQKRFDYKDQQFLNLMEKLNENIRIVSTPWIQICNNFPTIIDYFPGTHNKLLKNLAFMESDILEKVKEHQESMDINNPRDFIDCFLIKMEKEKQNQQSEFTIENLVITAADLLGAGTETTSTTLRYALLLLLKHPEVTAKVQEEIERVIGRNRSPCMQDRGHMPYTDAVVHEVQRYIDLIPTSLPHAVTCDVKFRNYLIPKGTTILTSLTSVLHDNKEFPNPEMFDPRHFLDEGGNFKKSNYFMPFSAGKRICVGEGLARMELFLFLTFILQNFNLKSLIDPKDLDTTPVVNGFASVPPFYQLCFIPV
Ubiquitin carboxyl-terminal hydrolase 1 (Homo sapiens), sequence (O94782 whole entry, looked up): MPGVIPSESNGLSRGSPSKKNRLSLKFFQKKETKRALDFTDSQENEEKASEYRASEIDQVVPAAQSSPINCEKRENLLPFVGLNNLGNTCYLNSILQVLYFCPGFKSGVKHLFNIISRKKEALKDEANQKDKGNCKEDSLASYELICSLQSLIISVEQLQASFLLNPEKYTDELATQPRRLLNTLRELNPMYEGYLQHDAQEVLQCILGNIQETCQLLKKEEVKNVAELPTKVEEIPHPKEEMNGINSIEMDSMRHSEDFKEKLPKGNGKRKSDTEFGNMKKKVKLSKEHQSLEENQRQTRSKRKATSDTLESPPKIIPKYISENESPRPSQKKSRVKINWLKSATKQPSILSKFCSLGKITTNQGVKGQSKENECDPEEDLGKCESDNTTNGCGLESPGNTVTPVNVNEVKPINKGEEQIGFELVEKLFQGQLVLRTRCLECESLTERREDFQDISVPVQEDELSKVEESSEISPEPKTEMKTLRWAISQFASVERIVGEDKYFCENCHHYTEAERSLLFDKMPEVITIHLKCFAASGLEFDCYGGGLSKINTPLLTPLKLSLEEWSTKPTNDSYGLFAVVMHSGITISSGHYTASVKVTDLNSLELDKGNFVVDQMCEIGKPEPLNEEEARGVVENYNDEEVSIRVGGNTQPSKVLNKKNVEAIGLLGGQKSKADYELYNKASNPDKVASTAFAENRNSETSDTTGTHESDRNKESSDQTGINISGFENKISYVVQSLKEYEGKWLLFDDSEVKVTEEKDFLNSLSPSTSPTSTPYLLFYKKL

Take `COCCn1c(=O)c(CCc2ccccc2)nc2cnc(OC)nc21`: the Potency in test [1] was > 11.4 µM (inactive); in test [3], 10 µM (active); in test [6], > 9.22 µM (inactive); in [7] it was > 46 µM (inactive); in [10], 0.794 µM (active). For the same molecule, the activity change, negative = inhibition in test [2] was -6.75% (inactive); in [4], -10.3% (inactive). Moreover, the activity, negative = inhibition in test [5] is -4.28% (inactive). For the same molecule, the call in test [8] was inactive. The Potency result in [9] and in [11] was “inactive” in each case.

Consider `COc1cccc(Cn2c(=O)c(-c3ccccc3)nc3cnc(N4CCNCC4)nc32)c1`, for which the Potency in test [1] was > 11.4 µM (inactive); in test [3], 3.16 µM (active); in [6], > 9.22 µM (inactive); in test [7], > 46 µM (inactive); in [13], 3.16 µM (active). Also, the Potency result in [12], in test [9], in test [15], in test [16], in test [17] and in test [11] was “inactive” throughout. Besides, the activity change, negative = inhibition in test [14] (at 57.5 µM (top of the series)) was 4.45% (inactive). The values for the max response in test [14] (measured here: cell count channel max response) and in test [14] (measured here: lipid channel max response) were 8.56% and 11.2%, respectively.

Regarding `O=C(Nc1cccc(F)c1)N1CCCC2(CCNCC2)C1`, the figures for the Potency in [1] and in test [7] were > 11.4 µM (inactive) and > 46 µM (inactive), respectively. In addition, the results for the activity change, negative = inhibition in [2] and in test [4] were -6.17% (inactive) and 12.2% (inactive), respectively. The Potency entry in test [3], in test [12], in [9] and in test [11] was “inactive” each time. Moreover, in test [5], the activity, negative = inhibition is -5.47% (inactive). Besides, the molecule was called inactive in test [8]. In test [18], the max response is 8.67% (inactive).

For the origin of these results see PubChem BioAssay (NCATS).
